According to PubChem BioAssay AID1851 (National Center for Advancing Translational Sciences (NCATS), 2009):
“And” between values parts separate entries of the source, which are not always exact repeats. Equal values may be shown once. About 2,600 (16%) of roughly 16,000 compounds were called active. Roughly 20% stayed inconclusive and do not appear here. Calls follow the shape of the dose curve; as a rule, active = well fitted curve in the direction sought with a large enough effect; inconclusive = small, poorly fitted or top-dose-only effect, or effect the other way; inactive = no such curve, though single readings can be large or run the other way. Only a sample is shown.

biological target: Cytochrome P450 2D6 (Homo sapiens) (UniProt P10635); test: Cytochrome panel assay with activity outcomes; conditions: recombinant CYP, pro-luciferin dealkylation, luminescence, p450-cyp2d6; series mostly up to 57.1 µM
Sequence (P10635 whole entry, looked up): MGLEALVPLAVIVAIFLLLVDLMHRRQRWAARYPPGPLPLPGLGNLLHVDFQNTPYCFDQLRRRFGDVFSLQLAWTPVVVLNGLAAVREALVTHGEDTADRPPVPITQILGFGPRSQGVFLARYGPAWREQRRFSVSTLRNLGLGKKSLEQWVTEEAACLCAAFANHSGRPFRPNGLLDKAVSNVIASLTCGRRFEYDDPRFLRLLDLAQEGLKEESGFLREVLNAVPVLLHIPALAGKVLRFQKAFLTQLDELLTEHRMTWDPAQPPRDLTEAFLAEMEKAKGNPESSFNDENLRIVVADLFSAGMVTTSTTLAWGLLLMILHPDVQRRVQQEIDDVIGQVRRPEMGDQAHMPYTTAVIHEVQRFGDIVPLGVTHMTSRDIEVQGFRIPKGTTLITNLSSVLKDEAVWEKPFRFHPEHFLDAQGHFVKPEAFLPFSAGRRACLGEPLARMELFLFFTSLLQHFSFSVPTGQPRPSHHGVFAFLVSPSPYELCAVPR
% is scaled to controls: 0 for no effect and ±100 for the full control effect.

| SMILES | AC50 | activity, negative = inhibition |
| --- | --- | --- |
| O=C(/C(=C/c1ccc(Cl)cc1)c1nc2ccccc2[nH]1)c1ccccc1 | inactive | – |
| Cn1c(=O)c2c3c(sc2n2cnnc12)CCC3 | inactive | – |
| COc1ccc(Cc2nnc(NC(=O)c3cccc([N+](=O)[O-])c3C)s2)cc1 | inactive | – |
| CCOC(=O)c1sc(C)c(C(=O)NCC(C)(C)CN(C)C)c1N | 1.78 µM (active) | – |
| O=C(C1CCN(S(=O)(=O)c2cccc3nsnc23)CC1)N1CCN(c2ccccc2F)CC1 | inactive | – |
| COC(=O)[C@@]1(Cc2ccccc2)[C@H]2c3cc(C(=O)N4CCCC4)n(CC4CC4)c3C[C@H]2CN1C(=O)c1ccccc1 | inactive | – |
| O=C1CSC(c2ccccc2F)N1c1cc(Cl)ccc1O (stereo not given) | 31.6 µM (active) | – |
| Cc1nc(Sc2ccccc2)c(C#N)cc1-c1ccccc1 | inactive | – |
| COc1ccccc1-c1nc(NCCNC(C)=O)c2ccccc2n1 | 6.31 µM (active) | – |
| Cn1c(/C=N/NC(=O)c2ccccc2Br)nc2ccccc21 | inactive | – |
| COC(=O)[C@@H]1CC[C@H](C)[C@@H](c2ccc(C)cc2)N1C(=O)c1ccc(/C=N\O[C@@H](C)c2cn([C@H]3COC[C@H]3O)nn2)cc1 | – | -10% [at 11.4 µM] (inactive) |
| Cc1ccc(CNC(=O)COC(=O)c2cnccn2)cc1 | inactive | – |
| O=c1c(-c2ccccc2)c(O)c2cccc3c2n1CCC3 | inactive | – |
| COc1ccc2[nH]cc(CCNc3ccnc(-c4ccccc4Cl)n3)c2c1 | 20 µM (active) | – |
| CC(=O)N/N=C/c1cc([N+](=O)[O-])ccc1OCCOc1ccccc1 | 0.0562 µM (active) | – |
| O=C(Oc1ccccc1)N1CCC2(CC1)CCN(c1ncccn1)CC2 | inactive | – |
| CC(C)(C)OC(=O)NCCc1nnc(SCC(=O)Nc2cccc(Cl)c2)o1 | inactive | – |
| COc1ccc(C2=NOC(C(=O)NCc3ccco3)C2)cc1OC (stereo not given) | inactive | – |
| Cn1ncc2c(Cl)ncnc21 | – | 12.3% [at 11.4 µM] (inactive) |
| O=C(/C=C/c1cccc([N+](=O)[O-])c1)NCCN1CCOCC1 | inactive | – |
| Cc1ccccc1C(=O)N1CCN(c2ccc([N+](=O)[O-])c(NCc3ccco3)c2)CC1 | inactive | – |
| O=C(CSc1nc2ccc([N+](=O)[O-])cc2s1)c1ccc2ccccc2c1 | – | -13.4% [at 11.4 µM] (inactive) |
| O=C(C1=C(O)C(=O)N(Cc2ccco2)C1c1ccccc1)c1cccs1 (stereo not given) | inactive | – |
| CCCc1nnc(SCC(=O)N2C(C)CCCC2C)n1CCCOC (stereo not given) | inactive | – |

| SMILES | AC50 | activity, negative = inhibition |
| --- | --- | --- |
| O=C1c2cccc3cccc(c23)C(=O)N1CC1CCN(CC(O)COc2ccc3ccccc3c2)CC1 (stereo not given) | 0.708 µM (active) | – |
| COc1cccc(-c2ccc3ncnc(NCCc4c[nH]c5ccc(OC)cc45)c3c2)c1 | 2.51 µM (active) | – |
| COC(=O)[C@@H]1CC[C@H](C)[C@@H](c2ccc(C)cc2)N1C(=O)c1ccc(/C=N\O[C@@H](C)c2cn([C@H](CO)Cc3ccccc3)nn2)cc1 | – | 12.4% [at 11.4 µM] (inactive) and -16.1% [at 11.4 µM] (inactive) |
| NC1=N[C@H](c2ccc(Cl)cc2)N(c2ccc(S(=O)(=O)Nc3ncccn3)cc2)C(N)=N1 | – | -2.11% [at 11.4 µM] (inactive) |
| O=C(O)C/C(=C\c1ccco1)C(=O)O | – | 1.84% [at 11.4 µM] (inactive) |
| Cc1ccccc1OCCNC(=S)Nc1ccccc1 | inactive | – |
| COc1ccc(Cc2n[nH]c(=O)c3ccccc23)cc1OC | inactive | – |
| CC(C)Cc1nnc(NC(=O)c2ccc([N+](=O)[O-])cc2)s1 | inactive | – |
| Cc1ncc(COP(=O)(O)O)c(C)c1O | – | 11.2% [at 11.4 µM] (inactive) |
| Cc1ccc(C(=O)Nc2ccc(C(=O)/C=C/c3cccs3)cc2)cc1 | inactive | – |
| COc1ccc2[nH]cc(CCNc3ncnc4ccc(-c5ccc6c(c5)OCO6)cc34)c2c1 | 2.51 µM (active) | – |
| C[C@@H](NC(=O)/C(C#N)=C/c1ccc(O)c(O)c1)c1ccccc1 | inactive | – |
| COc1cccc(C2=NOC(C(=O)Nc3cccnc3)C2)c1 (stereo not given) | 11.2 µM (active) | – |
| COc1ccc(/C=N/NC(=O)CCc2ccccc2)cc1O | inactive | – |
| CC1(C)S[C@@H]2[C@H](NC(=O)[C@H](C(=O)O)c3ccsc3)C(=O)N2[C@H]1C(=O)O | inactive | – |
| CCn1c(SCC(=O)NC2CCCc3ccccc32)nnc1-c1cccs1 (stereo not given) | inactive | – |
| Cc1ccc(C)c(S(=O)(=O)NCc2ccc(C(=O)N3CCC(Cc4ccccc4)CC3)cc2)c1 | inactive | – |
| CN1CCCC2(CCN(C(=O)c3cc(C(F)(F)F)cc(C(F)(F)F)c3)CC2)C1 | inactive | – |
| CCn1ncc(C(=O)Nc2cc(C)on2)c1C | inactive | – |
| CCCNS(=O)(=O)c1ccc(OCC(=O)OC)cc1 | inactive | – |
| CC(Oc1ccc(-c2ccccc2)c(F)c1)c1ccn(S(=O)(=O)c2ccc(Cl)cc2)n1 (stereo not given) | inactive | – |
| COc1cc(Br)c(C(C)NC(=O)c2cccc(Br)c2)cc1OC (stereo not given) | inactive | – |
| NC/C=C\C(=O)O | inactive | – |
| Cc1cc(OCCn2cc(/C(N)=N/O)c3ccccc32)ccc1Cl | 3.98 µM (active) | – |

| SMILES | AC50 | activity, negative = inhibition |
| --- | --- | --- |
| Cc1nn(C)cc1CNC(=O)CCC(=O)O | inactive | – |
| COC(=O)c1cc(-c2ccccc2)sc1NC(=O)CN1C(=O)c2ccccc2C1=O | inactive | – |
| N#Cc1c2n(c3c(=S)nc[nH]c13)CCCCC2 | inactive | – |
| CC(C)(C)C1CCc2c(C(=O)N/N=C/c3cccs3)csc2C1 (stereo not given) | inactive | – |
| Cc1ccccc1OCC(O)Cn1c2ccccc2c2ccccc21 (stereo not given) | 0.891 µM (active) | – |
| CCc1cccc2c(C=C(C#N)C#N)cn(CC(=O)N3CCCC3)c12 | inactive | – |
| CCOc1ccc(OCC)c(-c2c(=O)n(OCc3ccccc3C(=O)OC)c3ccccc3[n+]2[O-])c1 | inactive | – |
| N=c1ccn2c(n1)O[C@H]1[C@@H](OP(=O)(O)O)[C@H](CO)O[C@H]12 | – | 10.3% [at 11.4 µM] (inactive) |
| O=C(CC(c1ccccc1)c1ccccc1)Nc1ccc2c(c1)OCCO2 | 0.251 µM (active) | – |
| CCc1nnc2sc(-c3ccc(NC(=O)c4ccco4)cc3)nn12 | inactive | – |
| CCOC(=O)C1CCCN(C(=O)c2sc3nc(-c4ccc(OC)cc4)cn3c2C)C1 (stereo not given) | inactive | – |
| CSc1ccc2c(c1)N(CCCN(C)C)c1ccccc1S2 | 0.501 µM (active) | – |
| CCOC(=O)CSc1n[nH]c(NC(=O)c2cccc(C(F)(F)F)c2)n1 | inactive | – |
| Cn1c(=O)n(C)c2cc(S(=O)(=O)O)ccc21 | inactive | – |
| Cc1c(O)c(=O)n(-c2ccccc2)n1C | inactive | – |
| CCCc1cc(=O)oc2cc(OCc3cc(OC)c(OC)c(OC)c3)c(Cl)cc12 | inactive | – |
| Cc1cc(NC(=O)CSc2n[nH]c(-c3cccs3)n2)no1 | inactive | – |
| CCC(C(=O)N1CCOCC1)n1c(C(=O)OC)cc2occc21 (stereo not given) | inactive | – |
| O=c1c(-c2ccc(F)cc2)nc2cnc(N3CCNCC3)nc2n1C1CC1 | inactive | – |
| O=C(Nc1ccc(N=Nc2ccccc2)cc1)c1ccc(Cl)cc1Cl | inactive | – |
| Cn1c(=O)c(-c2cccc(C#N)c2)nc2cnc(Oc3ccccc3)nc21 | inactive | – |
| CNC(=O)c1cc2c(cn1)[nH]c1ccccc12 | inactive | – |
| O=C(CSc1nc2ccccc2c(=O)n1CCCC(=O)N1CCCC1)NCc1ccco1 | inactive | – |
| CCOC(OCC)P(=O)(O)CCCNCc1ccc(Cl)c(Cl)c1 | inactive | – |

| SMILES | AC50 | activity, negative = inhibition |
| --- | --- | --- |
| COc1ccc(/C(O)=C2/C(=O)C(=O)N(CCN3CCOCC3)C2c2ccc(C)cc2)cc1 (stereo not given) | inactive | – |
| O=C1OCCC1Sc1nnnn1-c1ccccc1 (stereo not given) | inactive | – |
| CSc1nc(N)nc(-c2cccs2)c1C#N | inactive | – |
| CC1CCCCN1c1nc(-c2ccncc2)nc2ccccc12 (stereo not given) | 7.94 µM (active) | – |
| COc1ccc(-n2c(=O)c(-c3ccc(F)cc3)nc3cnc(N4CCOCC4)nc32)cc1 | inactive | – |
| CO[C@H]1COC(=O)[C@@H](C)COC(=O)[C@@H](Cc2ccccc2)NC(=O)C/C=C\[C@H]1C | – | 0.386% [at 11.4 µM] (inactive) |
| CC(C)NC(=O)N1CC2(CCN(C(=O)c3ccncc3)CC2)C1 | inactive | – |
| COc1ccc(-c2cc(C(F)(F)F)nc(NCc3cccnc3)n2)cc1 | 31.6 µM (active) | – |
| Cc1cc(=O)oc2cc(O)c(CN(C)CC(=O)O)cc12 | – | -1.55% [at 11.4 µM] (inactive) |
| Cc1ccc(C(=O)N/N=C/c2nc3ccccc3n2C)cc1 | inactive | – |
| O=C(CN1CCN(S(=O)(=O)c2ccc(Cl)cc2)CC1)Nc1ccc2c(c1)OCO2 | 2.51 µM (active) | – |
| CCOC(=O)N1CCN(C(=O)CNS(=O)(=O)c2cccs2)CC1 | inactive | – |
| CCOC(=O)c1c(NC(=O)C2C3CCC(O3)C2C(=O)O)sc(C)c1-c1ccc(C)cc1 (stereo not given) | inactive | – |
| CCNc1ncc2nc(-c3cc(F)cc(F)c3)c(=O)n(CCOC)c2n1 | 0.316 µM (active) | – |
| Cc1sc(NC(=O)c2ccc(OCC(C)C)cc2)c(C(N)=O)c1-c1ccc(Cl)cc1Cl | inactive | – |
| COCCCCC(=NOCCN)c1ccc(C(F)(F)F)cc1 | 3.98 µM (active) | – |
| COc1ccc(OC)c2c(=S)c3ccccc3[nH]c12 | inactive | – |
| Cc1cc(N)c2ccccc2[n+]1CCCCCCCCCCCCCC[n+]1c(C)cc(N)c2ccccc21 | 7.94 µM (active) | – |
| CN(C)c1ccnc(-c2cccc(NS(C)(=O)=O)c2)n1 | inactive | – |
| CC(C)[C@H](NC(=O)OC(C)(C)C)[C@@H](O)CC(=O)OC(C)(C)C | 3.16 µM (active) | – |
| CCOCC(=O)Nc1cc(C(=O)Nc2ccccc2)ccc1Cl | inactive | – |
| Cc1onc(C(=O)/C=C/N(C)C)c1C(=O)Nc1nccs1 | inactive | – |
| COc1cccc(-c2csc(N3CCN(CC(=O)NNC(=O)c4ccc(Cl)cc4)CC3)n2)c1 | inactive | – |
